# Measured values taken from the supplement of paper PMC11634586.
# Structures can show the parent of a compound that is named as a salt.
# Test system: NCI-H1688
# Assay: inhibition of cell viability relative to untreated control (fraction); higher = stronger growth inhibition, active = 0.5 or more
# Conditions: 30 µM; 24 h
# Description: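 Natural product library (TargetMol, 640 compounds) screened on NCI-H1688 SCLC cells at 30 µM for 24 h; viability by CCK-8 absorbance at 450 nm, normalised to untreated control and expressed as inhibition rate (fraction). Compounds with >50% reduction in viability were selected as hits.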
row,SMILES,inhibition of cell viability
1,C=C[C@@H]1C2=CCOC(=O)C2=CO[C@H]1O[C@@H]1O[C@H](CO)[C@@H](O)[C@H](O)[C@H]1O [Gentiopicrin],-0.0346 (inactive)
2,COc1cc(OC)c(OC)cc1C=O [Asarylaldehyde],-0.42 (inactive)
3,O=C1C=CC[C@@H]2[C@H]3CCCN4CCC[C@@H](CN12)[C@@H]34 [Sophocarpine],-0.484 (inactive)
4,CC1=C2C[C@H]3[C@@H](CC=C4C[C@@H](O)CC[C@@]43C)[C@@H]2CC[C@]12O[C@@H]1C[C@H](C)CN[C@H]1[C@H]2C [Cyclopamine],0.162 (inactive)
5,Cc1c2ccncc2c(C)c2c1[nH]c1ccccc12 [Ellipticine],0.996 (active)
6,O=C1C=CC[C@@H]2[C@H]3CCC[N+]4([O-])CCC[C@@H](CN12)[C@@H]34 (stereo not given in full) [Oxysophocarpine],-0.0366 (inactive)
7,COc1cc([C@@H]2c3cc4c(cc3[C@@H](O)[C@H]3COC(=O)[C@H]23)OCO4)cc(OC)c1O [4'-Demethylepipodophyllotoxin],0.568 (active)
8,COc1ccc(Cc2nccc3cc(OC)c(OC)cc23)cc1OC [Papaverine hydrochloride],0.205 (inactive)
9,CC[C@H]1CN2CC[C@H]1C[C@@H]2[C@@H](O)c1ccnc2ccc(OC)cc12 [Hydroquinidine],-0.0507 (inactive)
10,CCC12C=CCN3CC[C@@]4(c5ccc(OC)cc5N(C)[C@H]4[C@@](O)(C(=O)OC)[C@@H]1OC(C)=O)[C@@H]32 (stereo not given in full) [Vindoline],-0.0958 (inactive)
11,N#C[C@H](O[C@@H]1O[C@H](C(=O)O)[C@@H](O)[C@H](O)[C@H]1O)c1ccccc1 [Laetrile],0.0291 (inactive)
12,NCCc1ccc(O)cc1 [Tyramine],0.176 (inactive)
13,C[C@H]1C(=O)O[C@@H]2CCN3CC=C(COC(=O)[C@](C)(O)[C@]1(C)O)[C@H]23 [Monocrotaline],0.161 (inactive)
14,COc1ccc2c(c1OC)CN1CCc3cc4c(cc3C1C2)OCO4 (stereo not given) [Tetrahydroberberine THB],0.0966 (inactive)
15,CN1[C@@H]2C[C@@H](OC(=O)[C@H](CO)c3ccccc3)C[C@H]1[C@@H]1O[C@@H]12 [Scopolamine HBr],-0.0423 (inactive)
16,COc1ccc2c(c1)[nH]c1c(C)nccc12 [Harmine],0.462 (inactive)
17,CCC(=O)O[C@H]1CC[C@H]2[C@@H]3CC[C@H]4CC(=O)[C@H](C)C[C@]4(C)[C@H]3CC[C@]12C [Drostanolone Propionate],0.313 (inactive)
18,O=c1ccc2cc(O[C@@H]3O[C@H](CO)[C@@H](O)[C@H](O)[C@H]3O)c(O)cc2o1 [Esculin],-0.139 (inactive)
19,S=C=NCc1ccccc1 [Benzyl isothiocyanate],0.59 (active)
20,CN(CC(=O)O)C(=N)NP(=O)(O)O [Creatine phosphate disodium salt],0.256 (inactive)
21,C[C@@H]1CC[C@H]2[C@@H](C)C(=O)O[C@@H]3O[C@@]4(C)CC[C@@H]1[C@]32OO4 [Artemisinin],0.118 (inactive)
22,CN1[C@@H]2C[C@@H](OC(=O)[C@H](CO)c3ccccc3)C[C@H]1[C@@H]1O[C@@H]12 [Scopolamine HBr trihydrate],0.0269 (inactive)
23,COc1cc(C2OCC3C(c4cc(OC)c(O[C@@H]5O[C@H](CO)[C@@H](O)[C@H](O)[C@H]5O)c(OC)c4)OCC23)cc(OC)c1O[C@H]1O[C@@H](CO)[C@H](O)[C@@H](O)[C@@H]1O (stereo not given in full) [Eleutheroside E],0.231 (inactive)
24,O=C(O)CC[N+](=O)[O-] [Bovinocidin],-0.0746 (inactive)
25,C[C@H]1CC(=O)C[C@@H]2CC[C@H]3[C@@H]4CC[C@H](O)[C@@]4(C)CC[C@@H]3[C@]21C [Mesterolone],0.237 (inactive)
26,C[C@@H]1CC[C@@]2(OC1)O[C@H]1C[C@H]3[C@@H]4CC=C5C[C@@H](O[C@@H]6O[C@H](CO)[C@@H](O[C@@H]7O[C@@H](C)[C@H](O)[C@@H](O)[C@H]7O)[C@H](O)[C@H]6O[C@@H]6O[C@@H](C)[C@H](O)[C@@H](O)[C@H]6O)CC[C@]5(C)[C@H]4CC[C@]3(C)[C@H]1[C@@H]2C [Dioscin],0.976 (active)
27,C[C@]12CC[C@H]3[C@@H](CCC4=CC(=O)CC[C@@]43C)[C@@H]1CC[C@@H]2O [Testosterone],0.182 (inactive)
28,CC(=O)O[C@@]12CO[C@@H]1C[C@H](O)[C@@]1(C)C(=O)[C@H](O)C3=C(C)[C@@H](OC(=O)[C@H](O)[C@@H](NC(=O)c4ccccc4)c4ccccc4)C[C@@](O)([C@@H](OC(=O)c4ccccc4)[C@H]21)C3(C)C [Deacetyltaxol],0.667 (active)
29,C=C[C@H]1CN2CC[C@H]1C[C@H]2[C@H](O)c1ccnc2ccccc12 [Cinchonidine],-0.042 (inactive)
30,CCC(=O)O[C@H]1CC[C@H]2[C@@H]3CCC4=CC(=O)CC[C@]4(C)[C@H]3CC[C@]12C [Testosterone propionate],-0.173 (inactive)
